From PubChem
An excerpt weighted towards active compounds, which were near 3% of everything screened.
IP6K1 inh: inhibitors of human IP6K1; 140,000 tested, 0.81% active; IP6K1 kinase, ADP-Glo luminescence, 2 h; hits give low values; AID 1645851; Q92551; activity change, % (series mostly up to about 58 µM); in the data active = activity change below about -25%; note: % is set by controls: 0 for no effect and ±100 for the full control effect
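ADP-Glo luminescence measures ADP made by human IP6K1 during a 2 h RT reaction with ATP/IP6 (mix at 1.3 mM/130 uM); top library doses 57.5 and 19.1 uM final.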
KDM5B inhibitor: inhibitors of human KDM5B histone demethylase | KDM5B demethylase, FDH-coupled NADH fluorescence (FDH is formaldehyde dehydrogenase) | Potency, µM (series often up to 57.7 µM), hits mostly inhibitors | 220,000 tested, 2.6% active | Q9UGL1 | AID 1347165; note: potency is the fitted concentration of half-maximal effect; 0% is about no effect; nearly all actives have a fitted effect of over 70% in size
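qHTS format, multiple compound concentrations. Buffer 50 mM HEPES pH 7.5/0.01% Tween-20; 200 nM KDM5BΔAP final; 10 min compound preincubation; substrate-mix levels 12.5 µM peptide, 25 µM α-KG, 0.25 mM NAD⁺; 30 min RT; ΔRFU.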
HEK293 viab: cell viability loss counter-screen; AID 1671193; Potency, µM (doses to about 57.1 µM), for the others: top-dose activity change, negative = cytotoxicity, actives largely listed as cytotoxic; 150,000 tested, 0.12% active; HEK-293-SNCA-luc viability, GF-AFC fluorescence, 24 h;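 note: potency is the fitted concentration of half-maximal effect; 0% = DMSO-treated cells and -100% = medium-only wells without cells; nearly all actives have a fitted effect of over 30% in size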
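HEK-293-SNCA-luc cells (1500/well) plated 24 h, then exposed 24 h to a dilution series; GF-AFC added 30 min at 37C, fluorescence 405/540 nm; normalised to medium-only and DMSO wells, Hill fit.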
SNCA expr inhib: SNCA gene expression inhibition; 140,000 tested, 0.17% active; Potency, µM (titrated, usually from 57.2 µM), without a hit: at the highest dose activity change, negative = inhibition, actives largely listed as inhibitors; HEK-293 SNCA-luciferase knock-in, luminescence, 24 h; AID 1671194;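 note: potency is the fitted concentration of half-maximal effect; plate controls were DMSO cells for no effect and cell-free wells for full effect; nearly all actives have a fitted effect of over 45% in size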
* hit, by the source's call; i = inactive; ? = inconclusive; . = not tested or not shown; [ ] = dose if it differs, or a comment. Unless noted, calls come from the whole dose curve; as a rule, active = well fitted curve in the direction sought with a large enough effect; inconclusive = small, poorly fitted or top-dose-only effect, or another doubt; inactive = no such curve, though single readings can be large; an effect the other way counts as inactive or inconclusive.

SMILES	IP6K1 inh	KDM5B inhibitor	HEK293 viab	SNCA expr inhib
CN(C)C[C@@H]1CN(c2ccccn2)C[C@H]1NC(=O)NC(C)(C)C	4.3	31.6µM*	-14.0%	25.6%
CN1CCC(N(Cc2ccccc2)[C@@H]2C[C@@H]3CO[C@H](c4ccccc4)C[C@@H]3C2)CC1	22.8	.	.	.
CCCc1ccc2oc(C(=O)NCCc3nncn3CC)c(C)c2c1	-9.7	?	-9.6%	121.8%
CCn1ncc(CN2CCCC(C(=O)N3CCN(c4ccccn4)CC3)CCNC(=O)CC2)c1C (stereo unspecified)	0.2	25.1µM*	1.9%	4.7%
O=C(NCc1ccc(F)cc1Cl)c1noc(-c2ccc3c(c2)OCO3)n1	-6.5	31.6µM*	-8.5%	35.4%
CSCC(=O)N[C@H]1CCN2C(=O)c3cc(-c4ccc(Cl)cc4)ccc3NC(=O)[C@H]12	5.5	28.2µM*	0.5%[87.6 µM]	19.7%[87.6 µM]
Cc1ccc(CN2CCC3(CC2)CCN(Cc2ccco2)CC3CO)s1 (stereo unspecified)	-0.7	i	-8.8%	0.2%
COc1ccccc1-c1cccc(CN2CCC(NC(=O)Cc3ccc(C(F)(F)F)cc3)CC2)c1	-9.9	.	-25.8%	-24.3%
O=[S+]([O-])(c1ccccc1)N1CCN(c2nccc(Nc3ccccc3Cl)n2)CC1	18.5	.	-2.4%	?
COc1nccnc1NC1CCN(C(=O)c2cccs2)CC1	12.4	25.1µM*	2.7%	2.7%
COc1ccc(-c2cccc(C(=O)NCc3ccccc3Cl)c2)nn1	12.3	.	.	.
CCOC(=O)N1CCC2(CC1)N=C(CCC(C)C)NC2=O	11.5	i	2.7%	?
Cc1ccc(NC(=O)C2CCN(c3cc(C(F)(F)F)ncn3)CC2)cc1	13.7	25.1µM*	-13.4%	-3.7%
Cc1noc(C)c1CC(=O)N[C@@H]1CN(c2ccncn2)C[C@H]1CN(C)C	3.9	i	4.4%	-1.2%
COc1cccc(Nc2ncc(-c3cccnc3)c3c2OCC3)c1	-12.4	31.6µM*	-3.9%[87.6 µM]	171.9%[87.6 µM]
COc1ccc(CN[C@H]2[C@H](O)[C@H](O)C[C@@H]2c2ccc(N3CCOCC3)nc2)cn1	-4.1	31.6µM*	-13.2%[87.6 µM]	2.1%[87.6 µM]
O[C@H]1[C@H](NCc2cnc3ccccc3c2)[C@@H](c2ccc(N3CCOCC3)nc2)C[C@H]1O	-1.6	i	-27.3%[87.6 µM]	?
CC(C)CCN1CCc2c(n(Cc3cccnc3)n(CCc3ccccc3)c2=O)C1	-14.3	31.6µM*	-11.2%[87.6 µM]	-6.2%[87.6 µM]
CC1(C)[C@H](Cc2cc(CC3CCCCC3)on2)C[C@@H]1NS(C)(=O)=O	-14.1	?	-8.0%[87.6 µM]	21.7%[87.6 µM]
COc1cccc(CNC(=O)c2cc(-c3ccsc3)c3nncn3n2)c1	-5.3	.	-0.3%	12.8%
COCCN[C@H]1C[C@@H]2c3[nH]c4ccccc4c3C[C@@H](C(=O)OC)N2[C@H](c2ccccc2)C1	2.5	28.2µM*	?	?
CC(=O)c1ccc(N2CCN(S(=O)(=O)c3cc(-c4noc(C)n4)ccc3C)CC2)cc1	4.6	i	5.2%	-20.9%
O=C(c1cc(-c2cccc(C(F)(F)F)c2)c2nncn2n1)N1CCC(c2ccccc2)CC1	20.1	.	6.1%	4.4%
Cc1ccc(-c2cc3c(=O)n(CCNC(=O)c4ccccc4F)ccn3n2)cc1C	-15.1	20µM*	4.7%	91.8%
O=C1NC2(CCCN(Cc3ccc(C(F)(F)F)cc3)C2)COc2ccccc21 (stereo unspecified)	23.8	25.1µM*	8.2%	-17.7%
SMILES	IP6K1 inh	KDM5B inhibitor	HEK293 viab	SNCA expr inhib
OC1CCN(c2ccnc(N3CC[C@@H](c4ccc5c(c4)OCO5)[C@H](O)C3)n2)CC1	-3.8	i	0.5%	2.1%
O=C(C1CCN(c2nccc(Nc3ccccc3Cl)n2)CC1)N1CCC(c2ccccc2)CC1	1.8	.	-7.7%	?
CCN(CC)c1cc(CCC(=O)N2CCC(C)CC2)ccn1	0.1	25.1µM*	-19.4%	?
Cc1cc2c(-c3ccc(CO)cc3)nc(-c3c(C)noc3C)cc2[nH]1	-13.6	i	-6.8%[87.6 µM]	57.6%[87.6 µM]
O=C(NCc1nnc2n1C(C(=O)O)CC2)c1ccc(F)cc1 (stereo unspecified)	4.1	44.7µM*	0.9%	1.9%
Cc1nn2c(c1-c1ccccc1-c1ccccc1)N(Cc1ccccc1)CCC2	-2.0	31.6µM*	?	?
Brc1ccc(-c2ccnc3nc(-c4ccco4)nn23)s1	-10.8	28.2µM*	-6.6%	1.3%
Cc1nn2c(=O)cc(COC(=O)c3ccc(C(C)(C)C)cc3)nc2s1	13.0	i	-4.5%	20.3%
CN(C)C[C@@H]1CN(c2ncccn2)C[C@H]1NC(=O)c1nn(C)c2ccccc12	5.6	31.6µM*	-1.8%	4.3%
